{"source": "the supplement of paper PMC8728848", "binders": {"B1": {"name": "PX14375F-bfa-539-21-539 (Bacteroides fragilis) (protein)", "chain": "EDFLQKDPPSSPSQSVFWQKKSDFESALAGTYSVMYSGVFSQIMPCLDGLTDNAIVQHSEGTYGWAKTIAQGDLTPNQGGFVTDIYGNCYKGIARVHILMEQLDQYTGSDISADEKKFMLAQCKALRGYFYSWLYQCYKEVPVVTQSLDLNTMYQPKATRAEVLNRVMTDYDEAISELPDKLYSDSQTSGRFTVSAVKALKARILLFDAYDSNGKAISSKMEEVLTLLQSIKGYSLAARVRDNFISEKQLASPEIMFSVRFLRPNLTHSMDLYYGAWAVLDPTRNMVDAFECTDGKPWGESPLTVRPDESILYGNDDALKKAERAKMFMNRDRRLYESVNHSMMANFVDDGFKDEEVQVNESNNKGPTGFSALKYVQPTDVTPGYSTVSDADIVVLRYAHVLLMIAEAENEAHGATTTALNAINEVRTRSGQPAIEAGISQDDLRERIRNEWRIETCFEGLRYFQLKRWKLMDKRVNGVEDPAYPGYIKVYKPAFEFFPIPQSEIDKAGGVLKQDPAYE"}}, "assay_in_all_cases": "glycan array binding signal (z-score within array); higher = stronger binding", "details_in_all_cases": "glycan notation: IUPAC condensed, linker removed", "key": {"[1]": {"molecular_target": "GlcNAc(a1-4)Gal(b1-4)GlcNAc", "method_in_brief": "(§1)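 Glycan array data came from 3228 arrays in the Consortium for Functional Glycomics database, and only arrays with an available protein sequence were kept. Glycan names were put into IUPAC-condensed notation, and columns mapping to the same glycan were averaged. The binding signal is a within-array Z-score, averaged across arrays of one protein sequence run at different concentrations or buffers and across linkers. A negative Z-score can be read as non-binding.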"}, "[2]": {"molecular_target": "GlcNAc(a1-4)Gal(b1-4)GlcNAc(b1-3)Gal(b1-4)GlcNAc(b1-3)Gal(b1-4)GlcNAc", "method_in_brief": "as §1"}, "[3]": {"molecular_target": "GlcNAc(b1-2)Man(a1-3)[GlcNAc(b1-2)Man(a1-6)]Man(b1-4)GlcNAc(b1-4)[Fuc(a1-6)]GlcNAc", "method_in_brief": "as §1"}, "[4]": {"molecular_target": "GlcNAc(b1-2)Man(a1-3)[GlcNAc(b1-4)][GlcNAc(b1-2)Man(a1-6)]Man(b1-4)GlcNAc(b1-4)[Fuc(a1-6)]GlcNAc", "method_in_brief": "as §1"}, "[5]": {"molecular_target": "Man(a1-3)[Man(a1-6)]Man(a1-6)[Man(a1-3)]Man(b1-4)GlcNAc(b1-4)GlcNAc", "method_in_brief": "as §1"}, "Man(b1-4)GlcNAc": {"molecular_target": "Man(b1-4)GlcNAc", "method_in_brief": "as §1"}, "[6]": {"molecular_target": "Neu5Ac(a2-3)Gal(b1-3)GalNAc(b1-3)Gal(a1-4)Gal(b1-4)Glc", "method_in_brief": "as §1"}, "[7]": {"molecular_target": "Neu5Ac(a2-3)Gal(b1-4)GlcNAc(b1-2)Man(a1-3)[GlcNAc(b1-4)][Neu5Ac(a2-3)Gal(b1-4)GlcNAc(b1-2)Man(a1-6)]Man(b1-4)GlcNAc(b1-4)GlcNAc", "method_in_brief": "as §1"}, "[8]": {"molecular_target": "Neu5Ac(a2-3)Gal(b1-4)GlcNAc(b1-3)Gal(b1-4)GlcNAc(b1-3)Gal(b1-4)GlcNAc(b1-2)Man(a1-3)[Neu5Ac(a2-3)Gal(b1-4)GlcNAc(b1-3)Gal(b1-4)GlcNAc(b1-3)Gal(b1-4)GlcNAc(b1-2)Man(a1-6)]GalNAc", "method_in_brief": "as §1"}, "[9]": {"molecular_target": "Neu5Ac(a2-3)Gal(b1-4)GlcNAc(b1-3)[Neu5Ac(a2-3)Gal(b1-4)GlcNAc(b1-6)]GalNAc", "method_in_brief": "as §1"}, "Neu5Ac(a2-3)GalNAc": {"molecular_target": "Neu5Ac(a2-3)GalNAc", "method_in_brief": "as §1"}, "[10]": {"molecular_target": "Neu5Ac(a2-3)[GalNAc(b1-4)]Gal(b1-4)GlcNAc", "method_in_brief": "as §1"}, "[11]": {"molecular_target": "Neu5Ac(a2-6)Gal(b1-4)GlcNAc(b1-2)Man(a1-3)[Man(a1-6)]Man(b1-4)GlcNAc(b1-4)GlcNAc", "method_in_brief": "as §1"}, "[12]": {"molecular_target": "Neu5Ac(a2-6)Gal(b1-4)GlcNAc(b1-2)Man(a1-6)[Man(a1-3)]Man(b1-4)GlcNAc(b1-4)GlcNAc", "method_in_brief": "as §1"}, "[13]": {"molecular_target": "Neu5Ac(a2-6)Gal(b1-4)GlcNAc(b1-2)[Neu5Ac(a2-6)Gal(b1-4)GlcNAc(b1-4)]Man(a1-3)[GlcNAc(b1-4)][Neu5Ac(a2-6)Gal(b1-4)GlcNAc(b1-4)Man(a1-6)]Man(b1-4)GlcNAc(b1-4)GlcNAc", "method_in_brief": "as §1"}, "[14]": {"molecular_target": "Neu5Ac(a2-6)Gal(b1-4)GlcNAc(b1-3)Gal(b1-4)GlcNAc(b1-3)Gal(b1-4)GlcNAc(b1-2)Man(a1-3)[Neu5Ac(a2-6)Gal(b1-4)GlcNAc(b1-3)Gal(b1-4)GlcNAc(b1-3)Gal(b1-4)GlcNAc(b1-2)Man(a1-6)]GalNAc", "method_in_brief": "as §1"}, "[15]": {"molecular_target": "Neu5Ac(a2-6)Gal(b1-4)GlcNAc(b1-3)Gal(b1-4)GlcNAc(b1-6)[Gal(b1-3)]GalNAc", "method_in_brief": "as §1"}, "[16]": {"molecular_target": "Neu5Ac(a2-6)Gal(b1-4)GlcNAc(b1-3)Gal(b1-4)[Fuc(a1-3)]GlcNAc(b1-3)Gal(b1-4)[Fuc(a1-3)]GlcNAc", "method_in_brief": "as §1"}, "[17]": {"molecular_target": "Neu5Ac(a2-6)Gal(b1-4)GlcNAc(b1-3)GalNAc", "method_in_brief": "as §1"}, "[18]": {"molecular_target": "Neu5Ac(a2-6)GlcNAc(b1-4)GlcNAc(b1-4)GlcNAc", "method_in_brief": "as §1"}, "Neu5Ac(a2-8)Neu5Ac": {"molecular_target": "Neu5Ac(a2-8)Neu5Ac", "method_in_brief": "as §1"}, "[19]": {"molecular_target": "Neu5Ac(a2-8)Neu5Gc(a2-3)Gal(b1-4)GlcNAc", "method_in_brief": "as §1"}, "[20]": {"molecular_target": "Neu5Gc(a2-3)Gal(b1-4)GlcNAc", "method_in_brief": "as §1"}}, "note": "This excerpt belongs to a sample that is enriched for the strongest signals.", "data": [{"binder": "B1", "values": [{"measurement": "glycan array binding signal (z-score)", "setting": "[1]", "value": 0.011}, {"measurement": "glycan array binding signal (z-score)", "setting": "[2]", "value": -0.081}, {"measurement": "glycan array binding signal (z-score)", "setting": "[3]", "value": -0.47}, {"measurement": "glycan array binding signal (z-score)", "setting": "[4]", "value": -0.471}, {"measurement": "glycan array binding signal (z-score)", "setting": "[5]", "value": -0.28}, {"measurement": "glycan array binding signal (z-score)", "setting": "Man(b1-4)GlcNAc", "value": -0.448}, {"measurement": "glycan array binding signal (z-score)", "setting": "[6]", "value": -0.715}, {"measurement": "glycan array binding signal (z-score)", "setting": "[7]", "value": 0.245}, {"measurement": "glycan array binding signal (z-score)", "setting": "[8]", "value": 4.15}, {"measurement": "glycan array binding signal (z-score)", "setting": "[9]", "value": -0.205}, {"measurement": "glycan array binding signal (z-score)", "setting": "Neu5Ac(a2-3)GalNAc", "value": -0.323}, {"measurement": "glycan array binding signal (z-score)", "setting": "[10]", "value": -0.459}, {"measurement": "glycan array binding signal (z-score)", "setting": "[11]", "value": -0.309}, {"measurement": "glycan array binding signal (z-score)", "setting": "[12]", "value": -0.518}, {"measurement": "glycan array binding signal (z-score)", "setting": "[13]", "value": -0.061}, {"measurement": "glycan array binding signal (z-score)", "setting": "[14]", "value": 2.67}, {"measurement": "glycan array binding signal (z-score)", "setting": "[15]", "value": -0.919}, {"measurement": "glycan array binding signal (z-score)", "setting": "[16]", "value": -0.045}, {"measurement": "glycan array binding signal (z-score)", "setting": "[17]", "value": -0.096}, {"measurement": "glycan array binding signal (z-score)", "setting": "[18]", "value": -0.585}, {"measurement": "glycan array binding signal (z-score)", "setting": "Neu5Ac(a2-8)Neu5Ac", "value": -0.05}, {"measurement": "glycan array binding signal (z-score)", "setting": "[19]", "value": 15.8}, {"measurement": "glycan array binding signal (z-score)", "setting": "[20]", "value": -0.782}]}]}
